Assay outcomes as filed in PubChem BioAssay.
NFkB transloc pot – enhances IL-1B driven NFkB nuclear translocation | HUVEC IL-1B NFkB p65 nuclear translocation imaging | activation, % at 2 µM | 94,000 tested, 0.3% active;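 active means activation above 40%, about the mean plus 3 SD, also judged a hit on visual image review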;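 further: percent activation is computed from the nuclear over cytoplasmic p65 intensity ratio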
NFkB transloc inh – blocks IL-1B driven NFkB nuclear translocation in HUVEC cells; 94,000 tested, 0.43% active; inhibition, % at 2 µM; HUVEC IL-1B NFkB p65 nuclear translocation imaging;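 active means inhibition above about 30% together with a positive call from visual inspection of the well image, limit read from the data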;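 further: nuclear over cytoplasmic p65 intensity ratio measured by imaging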
HUVEC tox IL1B – HUVEC cytotoxicity counter-screen, IL-1B stimulated. HUVEC cell count loss, Hoechst imaging. cell count reduction, % at 2 µM. 94,000 tested, 0.41% active. AID 845;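 active means cell count reduction more than 3 SD above the screen-wide mean, cut at about 70% in these data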
JNK3 inh – blocks human JNK3 kinase activity; purified JNK3 kinase activity, HTS; inhibition, % at 8 µM; 60,000 tested, 0.61% active; P53779; AID 746; in the data active means inhibition above about 17%
FAK blocker – inhibitors of human focal adhesion kinase. Q05397. biochemical FAK kinase activity assay. inhibition, %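 (tested at 7 µM)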. 97,000 tested, 0.84% active; in the data active means inhibition above about 19%
Target sequence (Q05397 whole entry, looked up): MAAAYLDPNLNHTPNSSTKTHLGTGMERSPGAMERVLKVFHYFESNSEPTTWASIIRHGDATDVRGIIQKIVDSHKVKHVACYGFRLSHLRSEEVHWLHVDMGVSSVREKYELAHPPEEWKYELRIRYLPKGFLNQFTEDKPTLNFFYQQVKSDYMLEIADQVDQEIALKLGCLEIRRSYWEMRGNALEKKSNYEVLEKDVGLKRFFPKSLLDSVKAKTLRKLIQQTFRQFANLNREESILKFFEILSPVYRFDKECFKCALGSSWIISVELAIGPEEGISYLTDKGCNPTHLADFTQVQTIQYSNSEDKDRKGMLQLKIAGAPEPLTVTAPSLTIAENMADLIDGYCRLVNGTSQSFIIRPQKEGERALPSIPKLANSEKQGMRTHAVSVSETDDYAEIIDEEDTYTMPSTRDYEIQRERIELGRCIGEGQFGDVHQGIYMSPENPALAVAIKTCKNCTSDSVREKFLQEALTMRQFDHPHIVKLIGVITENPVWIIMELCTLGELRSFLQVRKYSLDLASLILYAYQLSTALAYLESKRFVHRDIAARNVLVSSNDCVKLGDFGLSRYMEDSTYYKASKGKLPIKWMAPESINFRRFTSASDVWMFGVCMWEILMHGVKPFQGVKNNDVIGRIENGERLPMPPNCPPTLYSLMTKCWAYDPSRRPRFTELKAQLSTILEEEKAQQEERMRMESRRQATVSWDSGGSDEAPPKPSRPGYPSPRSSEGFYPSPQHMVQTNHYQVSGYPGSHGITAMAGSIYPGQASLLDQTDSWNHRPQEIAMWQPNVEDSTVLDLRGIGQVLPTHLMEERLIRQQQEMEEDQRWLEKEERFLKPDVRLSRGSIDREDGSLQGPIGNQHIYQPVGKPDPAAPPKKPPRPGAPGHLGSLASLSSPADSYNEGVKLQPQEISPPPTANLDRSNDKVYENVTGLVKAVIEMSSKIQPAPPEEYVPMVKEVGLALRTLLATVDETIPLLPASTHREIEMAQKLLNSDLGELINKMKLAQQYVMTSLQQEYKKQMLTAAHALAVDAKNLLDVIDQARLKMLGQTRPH
PTK2B oligo ant – blocks oligomerization of human Pyk2 in cells | AID 1347419 | z-score (the deposit names both 25 µM and 10 µM) | 99,000 tested, 0.83% active | Q293 cells, Pyk2 FERM NanoBiT luminescence; active compounds read low | Q14289;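 active means Z-score of -3 or lower, scaled per plate to the spread of control and sample wells; inactive means z-score above -3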;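 further: negative z-score means lost luminescence so less FERM oligomerization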
A number is an active result; n = inactive; u = inconclusive; x = no result given. Shown are actives, neighbours in structure and some others; about 2.4% of the full set was active somewhere.

SMILES	NFkB transloc pot	NFkB transloc inh	HUVEC tox IL1B	JNK3 inh	FAK blocker	PTK2B oligo ant
CCOC(=O)/C(=C\c1ccc([N+](=O)[O-])o1)NC(=O)c1ccccc1	n	n	n	x	n	n
Cc1cc(C)cc(N(CC(=O)NC2CCC(C)CC2)S(=O)(=O)c2c(C)noc2C)c1 (centres undefined)	x	x	x	n	x	x
O=C1CC(c2cccc(Br)c2)c2cc3c(cc2N1)CCC3 (centres undefined)	u	n	n	x	n	n
Oc1cccc(-c2nc3c4c(ncn3n2)-c2ccccc2CC42CCCC2)c1	n	n	n	x	n	-3.1
Cc1ccc(CC2CC(=O)N(c3ccc(Cl)cn3)C2=O)cc1 (centres undefined)	n	n	n	n	n	n
Cc1cc(S(=O)(=O)N2CCN(c3ccccc3C)CC2)ccc1F	n	n	n	n	n	-3.6
CC(C)(C)Cc1nnc(NS(=O)(=O)c2ccc(F)cc2)s1	98	n	n	n	n	n
CC(c1ccccc1)C1C(C#N)=C(N)OC2=C1C(=O)CCC2 (centres undefined)	116	n	n	n	n	n
Cc1noc2ncc(C(=O)c3cc(F)ccc3O)cc12	n	n	93	x	n	n
O=C(NCc1nc2ncc(Br)cc2[nH]1)c1ccccc1	n	n	n	40	n	n
O=c1c2cn[nH]c2nc(SCc2ccc3c(c2)OCCO3)n1-c1ccccc1	x	x	x	x	n	-3.7
Cc1[nH]nc2c1C1(CCC(c3ccccc3)CC1)C(C#N)=C(N)O2 (centres undefined)	n	n	86	n	n	n
Cc1cccc(N2CCN(S(=O)(=O)c3ccc(S(=O)(=O)N4CCCC4)cc3)CC2)c1C	n	n	n	x	n	n
CCN1CCN(C(=O)Nc2cccc3ccccc23)CC1	n	n	n	x	n	-3.2
O=C(NC1CCCCC1)c1ccc(CNc2ccccc2)o1	n	34	86	n	n	n
CCOC(=O)c1[nH]c2ccccc2c1CCCN1C(=O)c2ccccc2C1=O	n	n	n	x	n	-3
C=CCc1c(C)nc(C)nc1N/N=C/c1ccc(N(C)C)cc1	n	n	n	x	n	n
CS(=O)(=O)c1nc(-c2ccc(Br)cc2)cc(-c2ccccc2)c1C#N	77	n	n	x	n	n
Cc1ccc(NC2=CC(=O)C(=O)c3ccccc32)cc1	n	n	n	x	26	n
O=C1CC(c2ccccc2)Cc2nc3ncnn3cc21 (centres undefined)	n	n	n	x	n	n
O=C(O)c1ccc(N2CCCCC2)cc1	x	x	x	n	x	n
CCN(CC)S(=O)(=O)c1cccc(C(=O)Nc2nc3cc4c(cc3s2)OCCO4)c1	x	x	x	n	x	-3.5
O=C(NC1(C(F)(F)F)NC(=O)N(c2ccc(F)c(Cl)c2)C1=O)c1ccncc1 (centres undefined)	n	n	88	x	n	n
COc1cc(C(=O)Nc2nc3ccc4nc(C)sc4c3s2)cc(OC)c1OC	n	n	n	x	n	n
Cc1ccc(NC2=C/C(=N\S(=O)(=O)c3cccs3)c3ccccc3C2=O)c(C)c1	n	n	n	x	41	-3.7
SMILES	NFkB transloc pot	NFkB transloc inh	HUVEC tox IL1B	JNK3 inh	FAK blocker	PTK2B oligo ant
Cc1ccc(C(=O)c2cc([N+](=O)[O-])ccc2N2CCOCC2)c(C)c1	n	96	88	x	n	n
Cc1ccc(S(=O)(=O)CCc2nc3ccccc3n2CCC#N)cc1	n	n	n	x	n	n
CC(=O)Nc1ccc(C(=O)CSc2nnc(Cn3nnc4ccccc43)n2C)cc1	n	78	n	n	n	n
N#CC1=C(N)Oc2ccc3ccc(O)cc3c2C1c1cccnc1 (centres undefined)	n	n	n	x	n	-3.2
CC1CN(c2ccc(S(=O)(=O)N3CCOCC3)cn2)CC(C)O1 (centres undefined)	n	40	n	x	n	n
CCOc1ccc(NC(=O)CCCOc2cc(=O)n(C)c3ccccc23)cc1	n	n	n	x	n	n
COc1ccc(OCC(=O)Nc2cccc(-c3nc4ccccc4o3)c2)cc1	n	n	n	n	n	n
CC(=O)N(Cc1ccco1)C1(C(=O)NC2CCCCC2)CCCCC1	n	n	n	x	n	n
COc1ccc(CCNC(=O)C2CCN(C(=O)NC3CCCCC3)CC2)cc1	n	39	n	x	n	n
CC(=O)C1=C(C)NC(SCC(=O)c2ccc(-c3ccccc3)cc2)=C(C#N)C1c1cccnc1 (centres undefined)	n	n	n	x	n	x
COc1cccc(NC(=O)CCc2nc(-c3ccccc3F)no2)c1	n	n	82	x	n	n
Cc1cc(C)c(C)c(S(=O)(=O)Nc2ccc(OCC(=O)O)cc2)c1C	n	n	n	x	n	x
Nc1ccccc1C(=O)NCc1ccc(Cl)cc1	x	x	x	x	x	n
Cc1csc(CCc2nc(C)cs2)n1	n	n	n	n	n	n
COC(=O)c1nn(-c2ccc(OC)cc2)c(=O)cc1Oc1cccc(Cl)c1	n	n	n	x	n	n
Cc1ccc(C(=O)c2cc([N+](=O)[O-])ccc2N2CCN(C)CC2)cc1	n	n	n	x	n	n
Cc1ccccc1N1CCN(S(=O)(=O)c2ccccc2)CC1	n	n	n	x	n	-3.1
O=c1oc2ccccc2c2c1SC(C(F)(F)F)C2 (centres undefined)	n	n	n	x	n	n
COc1ccc2ccc3c(c2c1)N=CC1(O3)N(C)c2ccccc2C1(C)C (centres undefined)	n	n	n	x	n	n
CC(C)C(NS(=O)(=O)c1ccc2c(c1)oc(=O)n2C)C(=O)N1CCN(Cc2ccccc2)CC1 (centres undefined)	n	n	n	n	n	x
CCN(CC)c1nc(N)c2c(N)n(-c3ccccc3C)c(=S)c(C#N)c2c1C#N	u	n	n	n	n	-3.7
C=CCNC(=S)NNC(=O)c1cccn(Cc2ccc(Cl)cc2)c1=O	n	n	84	x	n	n
Cc1cc(S(=O)(=O)Nc2ccccc2C(=O)O)ccc1Cl	n	n	n	n	n	n
CCOC(=O)N1CCN(c2nc(-c3ccc(F)cc3)cs2)CC1	n	n	n	n	n	n
COc1cc(-c2c(C#N)c(N)nc3c2c(C)nn3-c2ccc(C)c(C)c2)cc(OC)c1OC	x	x	x	n	x	-3.4
SMILES	NFkB transloc pot	NFkB transloc inh	HUVEC tox IL1B	JNK3 inh	FAK blocker	PTK2B oligo ant
Cc1cccc(C)c1OCC(=O)Nc1oc(-c2ccccc2)c(-c2ccccc2)c1C#N	n	49	n	x	n	-3.5
O=C(c1ccc(-c2ccccc2)cc1)N1CCN(c2ncccn2)CC1	n	n	n	n	n	n
COc1ccc(NC(=O)CCCn2c(=O)[nH]c3ccccc3c2=O)cc1	n	n	n	n	n	n
O=C(CSc1nnc(-c2ccccn2)n1Cc1ccccc1)N1CCCC1	n	n	n	n	n	n
CC(C)CC(=O)O/N=C1\C(=O)N(Cc2ccc(Cl)cc2)c2ccc([N+](=O)[O-])cc21	47	n	92	x	n	x
CCn1c(C)csc1=NC(=O)c1ccccc1O	x	x	x	23	x	n
O=C(NC1CC1)C1CCN(c2ncnc3c2sc2cccc(F)c23)CC1	n	n	n	x	n	x
CN1C(=S)SC(N(O)C(=O)Nc2cccc3ccccc23)C1(C)C (centres undefined)	n	n	n	x	n	-3.8
